# Compounds with a hit are over-represented: about 1.1% of the library has one in this group of screens.
# MsrA inhibitor = inhibits bovine methionine sulfoxide reductase A. purified bovine MsrA, absorbance read-out. inhibition, % at 15.5 µM. hit rate 0.75% among 360,000;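 further: 0% = vehicle wells with enzyme and 100% = reference inhibitor wells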
# bovine MsrA act = activators of bovine methionine sulfoxide reductase A; purified bovine MsrA, absorbance read-out; activation, % at 10.6 µM; hit rate 0.3% among 360,000; AID 602163; in the data active means activation above about 7.5%;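 further: 0% = vehicle and 100% = reference activator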
# PKA-R2B act = activates the human PKA-R2B holoenzyme complex | P22694+P31323 | PKA-R2B holoenzyme dissociation, Cy5-IP20 fluorescence polarization; R2B truncated from residue 108, S112A mutant; 0% DMSO only, 100% 113 µM cGMP | activation, % at 11.4 µM | hit rate 0.079% among 340,000;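 active means activation above a cutoff set at the mean over all compounds plus 3 SD, cut at about 18% in these data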;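 further: higher means more holoenzyme dissociation and a rise in polarization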
# Target sequence (P31323 whole entry, looked up, other chains not shown, the tested form may be a part): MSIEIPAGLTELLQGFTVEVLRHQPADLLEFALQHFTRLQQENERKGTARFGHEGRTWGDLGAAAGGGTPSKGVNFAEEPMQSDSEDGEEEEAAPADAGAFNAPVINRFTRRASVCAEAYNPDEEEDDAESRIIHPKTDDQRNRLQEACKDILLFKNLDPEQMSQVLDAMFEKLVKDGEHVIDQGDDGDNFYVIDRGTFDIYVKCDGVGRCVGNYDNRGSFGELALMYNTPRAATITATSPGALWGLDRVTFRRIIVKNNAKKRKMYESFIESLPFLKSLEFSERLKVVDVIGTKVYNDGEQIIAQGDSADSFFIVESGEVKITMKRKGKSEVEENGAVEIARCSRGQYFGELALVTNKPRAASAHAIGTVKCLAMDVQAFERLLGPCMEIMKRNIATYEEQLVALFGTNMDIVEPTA
# PKA-R1A activ = activates the PKA-R1A holoenzyme complex | hit rate 0.083% among 340,000 | activation, % at 11.4 µM | P00514+P68181 | PKA-R1A dissociation, Cy5-IP20 fluorescence polarization; scaled: DMSO 0%, 113 µM cGMP 100%;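 active means percent activation above the mean of all tested compounds plus 3 SD, cut at about 19% in these data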;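 further: higher means more PKAc released from R1A so a rise in polarization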
# MsrA conf = bovine MsrA inhibition, confirmed. shares compounds with MsrA inhibitor. purified bovine MsrA, absorbance read-out. inhibition, % at 15.5 µM. hit rate 41% among 2,300. AID 651822;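 further: coupled to thioredoxin reductase with NADPH and selenocystamine and DMSO as substrate; 0% = vehicle only and 100% = full effect of reference inhibitor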
# Active calls of the source: *; · = no result shown. Unless noted, no stated cut-off is given here; in the data, active means inhibition above about 4.5%; inactive means the rest.
SMILES,MsrA inhibitor,bovine MsrA act,PKA-R2B act,PKA-R1A activ,MsrA conf
Cc1cc(=O)[nH]c(N/N=C/c2cccc([N+](=O)[O-])c2)n1,0.6,·,·,·,·
N#C/C(=C(/O)COC(=O)c1ccc(O)cc1)c1nc2ccccc2[nH]1,0.0,-5.0,-7.4,-6.0,·
Cc1c(CC(=O)NCC(=O)NCC(=O)O)c(=O)oc2cc3c(cc12)CCC(C)(C)O3,2.9,-2.2,-9.0,-7.0,·
O=C(N/N=C/c1ccc[nH]1)c1cc(-c2cccs2)nc2ccccc12,4.9*,-2.1,10.8,7.5,4.5
CC(C)(C)S(=O)N1Cc2cc(=O)n(Cc3ccccc3)c(CCO)c2[C@@H]1CCO (some centres undefined),2.8,-2.3,5.9,-6.7,·
COc1cc(C(C#N)N2N=C(c3ccccc3)CC2c2ccccc2)ccc1O (centres undefined),4.7*,-3.9,-9.7,-1.4,1.3
Oc1[nH]c2ccc(Br)cc2c1N=NC(=S)Nc1ccc(F)cc1,0.6,-1.9,5.2,-4.0,·
O=C(c1cnc2sccn2c1=O)N(Cc1ccccc1)c1ccccn1,5.0*,-4.2,1.3,-9.2,3.0
CN1/C(=C\C(=O)COC(=O)c2ccc(O)cc2)C(C)(C)c2ccccc21,5.2*,-6.4,-4.6,-0.9,2.3
CC(/C=N/NC(=O)c1nnn(-c2nonc2N)c1CN(C)C)=C\c1ccco1,6.2*,-3.0,5.8,10.7,7.3*
Cc1ccc(/C=N/NC(=O)c2nnn(-c3nonc3N)c2C(C)C)o1,4.8*,-2.6,-0.3,-3.5,4.8*
CC1(C)CC(NC(=O)c2ccc(F)cc2)CC(C)(C)N1,0.3,-2.8,-3.0,-5.9,·
COc1ccc(-c2noc(CN(C)C(=O)c3ccc4c(c3)OCO4)n2)cc1OC,-0.3,-2.3,-0.3,13.6,·
CC(=O)c1ccc(NC(=O)/C(=C\c2ccco2)NC(=O)c2ccco2)cc1,5.7*,-6.6,0.1,3.2,5.4*
Cc1nn(-c2ccccc2)c(N2CCCC2)c1/C=N/NC(=O)c1cc(-c2cccnc2)nc2ccccc12,4.7*,-10.8,-2.3,-2.5,0.9
O=C(N/N=C/c1ccc[nH]1)c1ccc2c(c1)OCO2,5.1*,-2.7,-2.9,-6.7,4.0
CN1/C(=C\C(=O)COC(=O)c2ccc(O)c(O)c2)C(C)(C)c2ccccc21,4.8*,·,·,·,3.6
CCOC(=O)c1cccc(S(=O)(=O)N(CCO)Cc2cc3cc(OC)c(OC)cc3[nH]c2=O)c1,5.1*,-6.0,-10.0,2.5,1.9
COc1ccc(/C=N/NC(=S)SC)cc1OC,6.2*,-4.2,-3.1,4.4,4.3
COc1ccc(/C=N/Nc2nc(N)cc(Cl)n2)cc1OC,5.8*,-2.6,-6.8,-3.9,2.6
COCCCNC(=S)N/N=C/c1ccc2c(c1)OCO2,5.5*,-3.5,·,·,4.9*
COc1ccccc1-c1ccc2c(c1)[C@@H]1C[C@H]3[C@@H](CN1CC2)[C@H](C)ON3C,2.7,·,·,·,·
O=c1[nH]c(-[n+]2ccc3ccccc3c2)c(/C=N/N=C(\[O-])c2ccccc2)s1,2.6,-3.2,-14.5,-4.4,·
CC1(C)CC(=O)C2=C(C1)Nc1ccccc1NC2c1cccnc1 (centres undefined),5.4*,-12.5,1.3,10.1,3.9
C[C@@H]1COc2cccc(NCCO)c2S(=O)(=O)N1,0.4,·,·,·,·
SMILES,MsrA inhibitor,bovine MsrA act,PKA-R2B act,PKA-R1A activ,MsrA conf
COc1ccccc1N1CCN(Cc2cc(=O)oc3ccccc23)CC1,1.1,-1.6,·,·,·
COc1ccc(C(=O)N/N=C/c2ccc(SC)cc2)cc1,5.2*,-5.6,-3.2,-6.6,5.9*
CCc1nccn1C(=O)c1cnn2c(C(F)F)cc(-c3ccc(C)cc3)nc12,4.8*,-8.6,5.6,-10.7,25.6*
C/C(=N\NC(=S)Nc1cccc(C)c1)c1cc2ccccc2o1,2.4,0.5,-4.4,-10.9,·
COCCn1c(=NC(=O)CSCC(=O)NC2CCCCC2)sc2cc(OC)ccc21,1.4,-10.3,12.1,-2.9,·
NS(=O)(=O)c1ccc2nc(NC(=O)c3ccncc3)sc2c1,5.6*,-6.3,-1.6,-7.0,4.2
CS(=O)(=O)Nc1ccc(-c2cn3cccnc3n2)cc1,4.8*,-4.0,11.4,-3.1,2.6
CCc1noc(C)c1C(=O)N1CCN(S(=O)(=O)c2ccc(Br)cc2Cl)CC1,-0.1,-7.2,-10.8,-4.8,·
Cc1onc(-c2ccccc2)c1C(=O)N/N=C/c1ccc(O)c([N+](=O)[O-])c1,5.5*,-7.2,-8.4,1.2,4.2
CN(C)/C=C/c1oc2ccc(O)cc2c1[N+](=O)[O-],5.5*,-4.5,-1.0,-15.6,4.1
COc1ccc(/C=N/Nc2ccc(C(=O)O)cc2)c(OC)c1OC,5.8*,-6.1,4.3,7.4,5.5*
CC1CCCC(NC(=O)CSc2ncccn2)C1C (centres undefined),-0.7,-10.6,2.8,3.5,·
O=C(Nc1ccc(C(=O)O)cc1)/C(=C\c1ccco1)NC(=O)c1ccccc1,3.4,-4.8,-7.0,4.7,·
COC(=O)c1c[nH]n2c(=O)c(C(C)C)c(C)nc12,-1.2,-2.3,-12.4,-2.3,·
O=c1c(-c2ccccc2)c(O)c2c(n1-c1ccccc1)CCCC2,1.6,-1.9,3.4,-3.9,·
CCCN(CCC)Cc1c(C(=O)N/N=C/C(C)=C\c2ccco2)nnn1-c1nonc1N,2.2,-0.5,-3.1,7.1,·
O=C1NC(N2CCOCC2)=N/C1=C/c1ccc2c(c1)OCO2,4.9*,-4.2,1.6,-1.0,3.0
CCOC(=O)C1(C)CCN1C(=O)COc1ccccc1 (centres undefined),2.0,-1.9,·,·,·
COc1ccc(OCc2cccc(C(=O)O)c2)cc1,0.0,0.0,-10.7,13.0,·
COc1ccccc1CCn1cnc(-c2cccc(Cl)c2)c1CC(C)C,1.0,·,·,·,·
O=C(OCc1ccccc1)N1CCC2CC1c1cc(Cl)ccc12 (centres undefined),-0.8,-1.4,0.1,4.4,·
CC1(C)CC(NCc2ccccc2)=CC(=S)N1,·,0.6,·,·,·
CCCc1c(C(=O)N/N=C/c2ccc(C)o2)nnn1-c1nonc1N,5.0*,-8.6,-4.6,0.2,4.6*
COCCNC(=S)N/N=C/c1ccc2c(c1)OCCO2,3.6,-2.5,-2.4,-10.5,·
CN(C)c1ccc(/C=N/NC(=O)c2nonc2N)cc1[N+](=O)[O-],4.9*,-4.7,-7.5,-4.9,4.2
SMILES,MsrA inhibitor,bovine MsrA act,PKA-R2B act,PKA-R1A activ,MsrA conf
O=C(c1ccccc1)N(Cc1ccccc1)c1ccccn1,-1.8,-2.9,-7.4,-8.7,·
CSC(=Cc1ccc(C(=O)c2ccc(C)cc2)n1C)S(C)=O (centres undefined),5.0*,·,·,·,2.9
CS(=O)(=O)c1ccc2nc(NC(=O)c3ccccc3)sc2c1,1.0,-0.3,2.0,-4.7,·
O=c1[nH]c(=S)c2c(n1-c1ccccc1)CCC2,5.8*,-5.9,2.8,0.0,3.4
O=S(=O)(Nc1ccc2c3c(cccc13)CC2)c1ccc(F)cc1,-1.2,-1.7,-6.9,-0.7,·
Cc1cnc(C(=O)OCC(=O)NC(C)c2ccccc2)cn1 (centres undefined),-0.5,-0.8,2.3,-3.5,·
CCCC(=O)Nc1ccc(NC(=O)C2CC2)cn1,1.1,-0.9,-4.8,-1.6,·

# Screens from PubChem BioAssay.
